Source: PubChem BioAssay (NCATS)
“And” between values parts separate entries of the source, which are not always exact repeats. Equal entries are not always repeated. Records with an inconclusive call do not appear. A number with no mark means an inactive call. The source made the active and inactive calls. The call rests on the fitted dose curve; in most records, active means well fitted curve in the direction sought with a large enough effect; inconclusive means small, poorly fitted or top-dose-only effect, or another doubt; inactive means no such curve, though single readings can be large; an effect the other way counts as inactive or inconclusive.

Assays:
[1] = target: Cellular tumor antigen p53 (Homo sapiens) (UniProt P04637); assay: Primary qHTS for small molecule compounds that upregulate eGFP-tagged delta133p53alpha (in N-terminal) cells. (AID 2060322); details: NCI-H358 eGFP-delta133p53alpha fluorescence, 24 h; activation: active compounds read high; further: nearly all actives have a fitted effect of over 75% in size; further: potency means the concentration at half of the fitted maximal effect;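 on activation: series mostly up to about 56 µM; 0% = DMSO vehicle and 100% = reference activator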
Cellular tumor antigen p53 (Homo sapiens), sequence (P04637 whole entry, looked up): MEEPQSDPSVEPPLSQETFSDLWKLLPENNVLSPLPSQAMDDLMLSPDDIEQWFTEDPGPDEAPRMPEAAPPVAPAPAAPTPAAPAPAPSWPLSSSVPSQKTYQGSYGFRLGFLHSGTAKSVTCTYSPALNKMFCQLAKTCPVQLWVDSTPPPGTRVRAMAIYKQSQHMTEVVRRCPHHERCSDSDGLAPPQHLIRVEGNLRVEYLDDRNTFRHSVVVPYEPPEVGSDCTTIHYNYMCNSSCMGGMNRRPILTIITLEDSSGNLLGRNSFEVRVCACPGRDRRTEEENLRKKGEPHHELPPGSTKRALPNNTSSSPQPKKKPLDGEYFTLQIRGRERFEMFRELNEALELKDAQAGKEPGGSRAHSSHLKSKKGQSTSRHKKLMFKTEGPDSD
In short: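 NCI-H358 cells pre-induced 24 h with 10 ng/ml doxycycline to express N-terminal eGFP-delta133p53alpha, then dosed 24 h at 37C without doxycycline; fixed, Hoechst-stained, GFP intensity by laser scanning cytometry, normalized to DMSO (0%) and 57.5 uM 5-azacytidine (100%).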

[2] = target: Aldehyde dehydrogenase, mitochondrial (Homo sapiens) (UniProt P05091); assay: qHTS for Inhibitors of the Aldehyde Dehydrogenase Family (ALDH2) Primary screen (AID 2061308);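 further: plate controls were vehicle for no effect and reference inhibitor for full effect; nearly all actives have a fitted effect of over 55% in size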
[3] = target: Retinaldehyde dehydrogenase 3 (Homo sapiens) (UniProt P47895); assay: qHTS for Inhibitors of the Aldehyde Dehydrogenase Family (ALDH1A3) Primary screen (AID 2061315);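 further: plate controls were DMSO vehicle for no effect and reference inhibitor for full effect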
[4] = BET inhibitor-based combinations targeting novel dependencies in MECOM-rearranged (r) AML: SET-2 cell line (AID 2202231); details: SET-2 AML cells viability, CellTiter-Glo luminescence, 48 h; viability: active compounds read low, concentration not given here; further: nearly all actives have a fitted effect of over 35% in size; further: potency means the concentration at half of the fitted maximal effect;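 on viability: plate controls were DMSO treated cells for no effect and wells without cells for full effect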
In short: (§1)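 Cells were plated at 500 per well and exposed to an 11-point dose series of each drug for 48 hr. Viability was measured by CellTiter-Glo luminescence, normalized to DMSO and empty-well controls, and summarized as AUC and per-cell-line Z-AUC.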

[5] = BET inhibitor-based combinations targeting novel dependencies in MECOM-rearranged (r) AML: OCI-AML3 cell line (AID 2202232); details: Potency: OCI-AML3 viability; further: nearly all actives have a fitted effect of over 35% in size; further: potency means the concentration at half of the fitted maximal effect
In short: as §1

[6] = BET inhibitor-based combinations targeting novel dependencies in MECOM-rearranged (r) AML: MV-4-11 cell line (AID 2202233); further: nearly all actives have a fitted effect of over 45% in size; further: potency means the concentration at half of the fitted maximal effect
In short: (§2)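 Activity is given as area under the curve and as Z-AUC, mean-centred within each cell line. It comes from 11-point dose curves normalized to DMSO and empty wells. CellTiter-Glo luminescence was read after 48 hr drug exposure of 500 cells/well.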

[7] = BET inhibitor-based combinations targeting novel dependencies in MECOM-rearranged (r) AML: HNT-34 cell line (AID 2202234); further: nearly all actives have a fitted effect of over 35% in size; further: potency means the concentration at half of the fitted maximal effect
In short: as §2

[8] = BET inhibitor-based combinations targeting novel dependencies in MECOM-rearranged (r) AML: UCSD-AML1 cell line (AID 2202235); further: nearly all actives have a fitted effect of over 40% in size; further: potency means the concentration at half of the fitted maximal effect
In short: as §2

[9] = BET inhibitor-based combinations targeting novel dependencies in MECOM-rearranged (r) AML: AML-191 cell line (AID 2202236; further: nearly all actives have a fitted effect of over 35% in size; further: potency means the concentration at half of the fitted maximal effect)
In short: as §1

[10] = BET inhibitor-based combinations targeting novel dependencies in MECOM-rearranged (r) AML: AML-194 cell line (AID 2202237; further: nearly all actives have a fitted effect of over 40% in size; further: potency means the concentration at half of the fitted maximal effect)
In short: as §1

| Structure (SMILES) | activation [1] | Potency [2] | Potency [3] | Potency [4] | Potency [5] | Potency [6] | Potency [7] | Potency [8] | Potency [9] | Potency [10] | Potency [1] | viability [4] |
| --- | --- | --- | --- | --- | --- | --- | --- | --- | --- | --- | --- | --- |
| CCCC(CCC)C(=O)Nc1ccn([C@@H]2O[C@H](CO)[C@@H](O)C2(F)F)c(=O)n1 | -16.2% | inactive | inactive | 3720 nM (active) | 934 nM (active) | 1050 nM (active) | 4680 nM (active) | 4170 nM (active) | 2350 nM (active) | 2630 nM (active) | – | – |
| CCN1CCN(Cc2ccc(NC(=O)c3ccc(C)c(NC(=O)c4cncc(-c5cccs5)c4)c3)cc2C(F)(F)F)CC1 | – | inactive | inactive | 5900 nM (active) | 4170 nM (active) | 118 nM (active) | 14.8 nM (active) | 1050 nM (active) | 1050 nM (active) | 1180 nM (active) | 26.9 µM (active) | – |
| Cn1c2cc(S(C)=O)sc2c2cnn(Cc3cccc(N)c3)c(=O)c21 (stereo not given) | 15.5% | inactive | inactive | – | inactive | inactive | inactive | inactive | inactive | inactive | – | 104% |
| O=C(c1ccc(Nc2nccc(-c3cc4ccccc4s3)n2)cc1)N1CCC(N2CCCC2)CC1 | -33.3% | inactive | inactive | 6610 nM (active) | 18600 nM (active) | 1860 nM (active) | 5250 nM (active) | 3320 nM (active) | 7420 nM (active) | 7420 nM (active) | – | – |
| CCNC(=O)Nc1ncc(-c2cc(-c3c(C)cc(OC)cc3C)nc(-c3cnccn3)n2)s1 | -5.36% | inactive | inactive | – | inactive | inactive | inactive | inactive | inactive | inactive | – | 114% |
| COC(=O)c1ccc2c(C(=Nc3ccc(N(C)C(=O)CN4CCN(C)CC4)cc3)c3ccccc3)c(O)[nH]c2c1 | 5.68% | inactive | inactive | 11800 nM (active) | 10500 nM (active) | 166 nM (active) | 1320 nM (active) | 5250 nM (active) | 5250 nM (active) | 5250 nM (active) | – | – |
| Cc1ccc(-c2ccc3ncc4c(c3n2)n(C2CCN(C(=O)[C@H](C)O)CC2)c(=O)n4C)cn1 | – | inactive | inactive | 166 nM (active) | 296 nM (active) | 209 nM (active) | 263 nM (active) | 93.4 nM (active) | 166 nM (active) | 417 nM (active) | 12 µM (active) | – |
| N#Cc1ccc(C2CCCc3cncn32)cc1 (stereo not given) | -5% | inactive | inactive | – | inactive | inactive | inactive | inactive | inactive | inactive | – | 109% |
| COc1cc(C(=O)NC2CCN(C)CC2)c(F)cc1Nc1ncc2c(n1)N(C1CCCC1)CC(F)(F)C(=O)N2C | 17% | inactive | inactive | 93.4 nM (active) | 46.8 nM (active) | 105 nM (active) | 105 nM (active) | 105 nM (active) | 118 nM (active) | 83.3 nM (active) | – | – |
| Cc1cc(O)c(-c2ccc([C@@H](C)CN(C)C)cc2)c2c1[nH]c(=O)c1sccc12 | – | inactive | inactive | 148 nM (active) | 132 nM (active) | 83.3 nM (active) | 148 nM (active) | 93.4 nM (active) | 118 nM (active) | 417 nM (active) | 0.301 µM (active) | – |
| CN(C)C/C=C/C(=O)Nc1cccc(C(=O)Nc2cccc(Nc3ncc(Cl)c(-c4c[nH]c5ccccc45)n3)c2)c1 | – | inactive | inactive | 1050 nM (active) | 166 nM (active) | 3.3 nM (active) | 235 nM (active) | 209 nM (active) | 468 nM (active) | 525 nM (active) | 0.239 µM (active) | – |
| C=CC(=O)Nc1cc(Nc2nccc(-c3cn(C)c4ccccc34)n2)c(OC)cc1N(C)CCN(C)C | – | inactive | inactive | 9340 nM (active) | 3720 nM (active) | 2950 nM (active) | 5250 nM (active) | 4680 nM (active) | 8330 nM (active) | 7420 nM (active) | 3.79 µM (active) | – |
| COc1ccc(-c2cc3c(C)nc(N)nc3n(C3CCC(OCCO)CC3)c2=O)cn1 (stereo not given) | 3.45% | inactive | inactive | 1660 nM (active) | 417 nM (active) | 296 nM (active) | 590 nM (active) | 105 nM (active) | 296 nM (active) | 209 nM (active) | – | – |
| CC1=C(CO)C(=O)O[C@@H]([C@@H](C)[C@H]2CC[C@H]3[C@@H]4C[C@H]5O[C@]56[C@@H](O)C=CC(=O)[C@]6(C)[C@H]4CC[C@]23C)C1 | – | inactive | inactive | 590 nM (active) | 742 nM (active) | 662 nM (active) | 118 nM (active) | 417 nM (active) | 372 nM (active) | 372 nM (active) | 1.47 µM (active) | – |
| CC(C)CC(=O)Nc1n[nH]c2c1CN(C(=O)C1CCN(C)CC1)C2(C)C | – | inactive | inactive | 10500 nM (active) | 1320 nM (active) | 372 nM (active) | 2350 nM (active) | 2350 nM (active) | 5900 nM (active) | 5900 nM (active) | 6.11 µM (active) and 4.78 µM (active) | – |
| Oc1ccc([C@@H]2Oc3ccc(O)cc3[C@@H]3CCC[C@@H]32)cc1 | 23.4% | inactive | inactive | 18600 nM (active) | 16600 nM (active) | 13200 nM (active) | 9340 nM (active) | 5900 nM (active) | 5900 nM (active) | 7420 nM (active) | – | – |
| C[C@@H](Oc1cc(-c2cnn(C3CCNCC3)c2)cnc1N)c1c(Cl)ccc(F)c1Cl | -17.6% | inactive | inactive | 10500 nM (active) | 5900 nM (active) | 2350 nM (active) | 1180 nM (active) | 1660 nM (active) | 1180 nM (active) | 1480 nM (active) | – | – |
| Cc1cc(Nc2cc(N3CCN(C)CC3)nc(/C=C/c3ccccc3)n2)n[nH]1 | – | inactive | inactive | 13200 nM (active) | 8330 nM (active) | 132 nM (active) | 525 nM (active) | 2950 nM (active) | 2090 nM (active) | 1180 nM (active) | 30.1 µM (active) | – |
| CS(=O)(=O)c1ccc(Oc2cc(F)cc(C#N)c2)c2c1[C@H](O)C(F)(F)C2 | -20.7% | inactive | inactive | – | inactive | inactive | inactive | inactive | inactive | inactive | – | 103% |
| Cc1cnc(-c2cc(N3CCN(C(=O)CCS(C)(=O)=O)CC3)ncc2Cl)c(C)c1 | 20.4% and -10.5% | inactive | inactive | – | inactive | inactive | inactive | inactive | inactive | inactive | – | 112% |
| CC(C)(C)C(=O)CN1C(=O)[C@H](NC(=O)Nc2cccc(C(=O)O)c2)CN(C2CCCCC2)c2ccccc21 | -7.67% | inactive | inactive | – | inactive | inactive | inactive | inactive | inactive | inactive | – | 110% |
| CC(C)c1cnn2c(NCc3ccccc3)cc(N[C@@H](CO)[C@H](O)CO)nc12 | – | inactive | inactive | 296 nM (active) | 468 nM (active) | 372 nM (active) | 296 nM (active) | 372 nM (active) | 296 nM (active) | 372 nM (active) | 544 nM (active) and 1.51 µM (active) | – |
| OCCCNc1cc(-c2ccnc(Nc3cccc(Cl)c3)n2)ccn1 | – | inactive | inactive | 132 nM (active) | 118 nM (active) | 132 nM (active) | 132 nM (active) | 83.3 nM (active) | 93.4 nM (active) | 332 nM (active) | 172 nM (active) and 301 nM (active) | – |
| O=C(Nc1nc2cccc(-c3ccc(CN4CCS(=O)(=O)CC4)cc3)n2n1)C1CC1 | – | inactive | inactive | 18600 nM (active) | 14800 nM (active) | 3320 nM (active) | 14800 nM (active) | 5900 nM (active) | 9340 nM (active) | 13200 nM (active) | 43.2 µM (active) and 34.3 µM (active) | – |
| Cc1[nH]c2ccc(F)cc2c1-c1nc2c3cccnc3c3ncccc3c2[nH]1 | -1% | inactive | inactive | 2700 nM (active) | 679 nM (active) | 605 nM (active) | 679 nM (active) | 679 nM (active) | 539 nM (active) | 762 nM (active) | – | – |
| C=C1C(=O)[C@@]23C(CC[C@@H]1[C@H]2O)[C@@]12CO[C@]3(O)[C@@H](O)[C@@H]1C(C)(C)CC[C@@H]2O (stereo not given in full) | – | inactive | inactive | 9340 nM (active) | 3320 nM (active) | 2630 nM (active) | 2350 nM (active) | 5900 nM (active) | 8330 nM (active) | 11800 nM (active) | 27.3 µM (active) | – |
| COc1cc2ncnc(Nc3ccc(F)c(Cl)c3)c2cc1NC(=O)/C=C/CN1CCCCC1 | – | inactive | inactive | 8330 nM (active) | 5900 nM (active) | 2950 nM (active) | 3720 nM (active) | 8330 nM (active) | 7420 nM (active) | 8330 nM (active) | 9.53 µM (active) | – |
| CN1CCC(CNc2ccc3ncc(-c4cccc(OC(F)(F)F)c4)n3n2)CC1 | – | inactive | inactive | 11800 nM (active) | 8330 nM (active) | 166 nM (active) | 5250 nM (active) | 5900 nM (active) | 5250 nM (active) | 4170 nM (active) | 26.9 µM (active) | – |
| CCc1cc(C(N)=O)ccc1-n1nc(C(C)C)c2c(-n3cnc(-c4cnn(C)c4)c3)ccnc21 | 4.33% | inactive | inactive | 2950 nM (active) | 1860 nM (active) | 662 nM (active) | 1320 nM (active) | 1860 nM (active) | 1660 nM (active) | 1480 nM (active) | – | – |
